For nine molecules, Potency results are on record in PubChem BioAssay (Tox21).

The nature of test [1]: Nuclear factor erythroid 2-related factor 2/antioxidant responsive element (Nrf2/ARE) small molecule agonists: qHTS cell viability counter screen in human keratinocytes (AID 1919968; active = well fitted curve in the direction sought with a large enough effect in the repeat runs; an effect the other way counts as inactive or inconclusive; also: nearly all actives have a fitted effect of over 55% in size). The essentials:
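Cells of the KeratinoSens line were plated at 1,500 per well and left for 5 h before compound transfer from DMSO stocks. After a 23 h incubation (37 C, 5% CO2), CellTiter-Fluor was added. Signal was taken as fluorescence intensity 1 h later.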
In general terms: qHTS replaces the single test concentration by a dilution series.

The target of test [2] is Gonadotropin-releasing hormone receptor (Homo sapiens) (UniProt P30968). Nature of the test: Human gonadotropin-releasing hormone receptor (GnRHR) small molecule agonists, calcium flux assay in GnRHR-HEK293 cells (AID 1920063). Also: nearly all actives have a fitted effect of over 35% in size. The essentials: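 Compounds dissolved in DMSO are pin-transferred onto dye-loaded GnRHR-HEK293 cells, which were seeded 18 h before at 37 C/5% CO2. Calcium signal is read as fluorescence intensity at 1 s intervals for 3 min.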
A general note: A change in cytosolic calcium serves as a functional read-out for many receptors and channels.

Test [3] concerns the target KiSS-1 receptor (Homo sapiens) (UniProt Q969F8). Nature of the test: Human kisspeptin (KISS1R) small molecule agonists, calcium flux assay in KISS1R-HEK293 cells (AID 1920064; active = well fitted curve in the direction sought with a large enough effect in the repeat runs; an effect the other way counts as inactive or inconclusive). An outline of the steps:
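Cell line: HEK293, stable human KISS1R. Dye loading 1 h at 37 C after 18 h culture. Read: kinetic fluorescence, 480/540 nm, 3 min at 1 s intervals.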

The nature of test [4]: G protein-coupled receptor (GPCR) small molecule agonists, calcium flux assay: HEK293 wild type cell line counter screen (AID 1920065). The essentials:
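Tox21 10K compounds, 15 concentrations each in triplicate, pin-transferred in DMSO onto dye-loaded cells; kinetic read at 480/540 nm for 3 min, 1 s intervals.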

The nature of test [5]: p53 small molecule agonists, cell-based qHTS assay with human liver microsomes (AID 1963577). The essentials: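 p53RE-bla cells, 4,000/well, compound added after 5 h, with human liver microsomes 0.5 mg/mL and NADPH 0.5 mg/mL final; 16 h at 37 C, then LiveBLAzer 2 h RT, fluorescence.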
The nature of test [6]: p53 small molecule agonists, cell-based qHTS assay with rat liver microsomes (AID 1963578). The essentials: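 p53RE-bla cells, 4,000/well, pre-incubated 5 h, then given compounds plus rat liver microsomes (0.5 mg/mL final) and NADPH (0.5 mg/mL final). Incubation 16 h at 37 C; beta-lactamase reporter read by LiveBLAzer fluorescence after 2 h at room temperature.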
Test [7] is described as follows: p53 small molecule agonists, cell-based qHTS assay with human liver microsomes: qHTS cell viability counter screen (AID 1963579). Also: nearly all actives have a fitted effect of over 45% in size. The essentials: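 p53RE-bla cells, 4,000/well, dosed 5 hours after plating, with human liver microsomes (0.5 mg/mL final) plus NADPH (0.5 mg/mL final), 16 hours at 37 C. Viability read as CellTiter-Glo luminescence after 30 min at room temperature.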

The nature of test [8]: p53 small molecule agonists, cell-based qHTS assay with rat liver microsomes: qHTS cell viability counter screen (AID 1963580). Also: nearly all actives have a fitted effect of over 45% in size. An outline of the steps: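 Counter screen for cytotoxicity under metabolic activation: rat liver microsomes and NADPH, 0.5 mg/mL final each, added with compounds to p53RE-bla HCT-116 cells; 16 h at 37 C, then ATP luminescence read.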
Test [9] is described as follows: p53 small molecule agonists, cell-based qHTS assay: qHTS cell viability counter screen (AID 1963581). Also: nearly all actives have a fitted effect of over 45% in size. An outline of the steps:
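ATP content measured by luminescence in HCT-116 p53RE-bla cells treated 16 h at 37 C, same wells as the reporter screen.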

A short description of test [10]: p53 small molecule agonists, cell-based qHTS assay (AID 1963582; active = well fitted activation curve with a large enough effect in the signal ratio in the repeat runs, not every such curve was filed as active; the % refers to the signal ratio). An outline of the steps:
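16 h compound exposure (37 C) of p53 response element–bla cells, preceded by 5 h recovery at 37 C/5% CO2; read-out via LiveBLAzer B/G FRET substrate, 2 h RT, fluorescence intensity.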

Test [11] concerns the target Muscarinic acetylcholine receptor M1 (Homo sapiens) (UniProt P11229). Nature of the test: Cholinergic receptor muscarinic 1 (CHRM1) small molecule antagonists, cell-based qHTS assay (AID 1963588). Also: nearly all actives have a fitted effect of over 40% in size. An outline of the steps:
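Compounds were tested at 15 concentrations in three independent runs. Dye-loaded CHRM1-CHO cells were exposed 5 min at room temperature before stimulation by acetylcholine added at 50nM. Intracellular calcium was read kinetically on FDSS for 3 min.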

Test [12] shares this target. Description: Cholinergic receptor muscarinic 1 (CHRM1) small molecule agonists, cell-based qHTS assay (AID 1963589). Also: nearly all actives have a fitted effect of over 35% in size. An outline of the steps: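 Homogeneous fluorescence calcium flux, agonist mode. Human M1-expressing CHO cells; compound dosed at 15 concentrations, three independent runs; signal sampled every 1 sec.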
Test [13] is described as follows: cAMP Responsive Elements (CRE) small molecule agonists, cell-based qHTS assay (AID 1963590). An outline of the steps: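 HEK 293T cells stably bearing CRE-bla were plated at 2,000 cells per well and rested 18 h. Compounds, positive controls or DMSO were added for 3 h at 37 C. LiveBLAzer B/G substrate was then loaded for 2 h at room temperature.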
A short description of test [14]: cAMP Responsive Elements (CRE) small molecule antagonists, cell-based qHTS assay (AID 1963591; active = well fitted inhibition curve with a large enough effect in the signal ratio in the repeat runs, not every such curve was filed as active; the % refers to the signal ratio). The essentials:
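First, CRE-bla HEK293T cells settled 18 h at 37 C. Next, compound and 0.25 uM final NKH477 were applied for 3 h. Last, LiveBLAzer B/G substrate was loaded for 2 h at room temperature.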

In test [15] the target is Beta-2 adrenergic receptor (Homo sapiens) (UniProt P07550). Nature of the test: Adrenergic beta2 receptor (ADRB2) small molecule antagonists, cell-based qHTS assay (AID 1963592). Also: series mostly up to about 92 µM; nearly all actives have a fitted effect of over 50% in size. An outline of the steps: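 Assay format: CHO-ADRB2 cells, 18-20hr seeding at 37C/5% CO2, then compound plus 1nM isoproterenol agonist mix for 0.5hr RT. Homogeneous time-resolved fluorescence cAMP detection after 1hr, expressed as 665/615 nm ratio.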

Test [16] shares this target. Description: Adrenergic beta2 receptor (ADRB2) small molecule agonists, cell-based qHTS assay (AID 1963593).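 Also: CHO cells stably overexpressing human ADRB2.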 The essentials:
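CHO cells stably over-expressing ADRB2 were plated overnight at 37C, then dosed with compounds plus a stimulation mix containing 100uM IBMX and 25uM Ro-20-1724 for 0.5hr at room temperature. cAMP was measured by HTRF competition, 1hr.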

Test [17] has as its target D(2) dopamine receptor (Homo sapiens) (UniProt P14416). Nature of the test: Dopamine D2 receptor (DRD2) small molecule agonists, cell-based qHTS assay (AID 1963594). Also: nearly all actives have a fitted effect of over 35% in size. The essentials: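 HEK293 cells stably expressing DRD2 were cultured 24 h at 37 C, then given Ro20-1724 (0.1 mM final) and compounds for 10 min at room temperature. NKH477 (200nM) was then added for 30 min. cAMP was read by HTRF.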

For test [18] the target is unchanged. Nature of the test: Dopamine D2 receptor (DRD2) small molecule antagonists, cell-based qHTS assay (AID 1963595; active = well fitted inhibition curve with a large enough effect in the signal ratio in the repeat runs, with a control signal flat; the % refers to the signal ratio; also: potency is read from the fitted curve at half-maximal effect). An outline of the steps: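 Stable D2 receptor HEK293 line, 24 h after seeding. Compound preincubated 10 min, then quinpirole (12 nM) with forskolin analogue NKH477 (200 nM), 30 min, room temperature. Detection by time-resolved FRET of cAMP.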
Test [19] addresses 5-hydroxytryptamine receptor 2A (Homo sapiens) (UniProt P28223). Description: 5-hydroxytryptamine receptor 2A (HTR2A) small molecule antagonists, cell-based qHTS assay (AID 1963586). Also: nearly all actives have a fitted effect of over 45% in size. An outline of the steps: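 CHO cells stably expressing human HTR2A were plated for 18 h at 37 C, then loaded with calcium dye for 1 h. Compounds were preincubated 5 min at room temperature before DOI (4 nM solution) was added. Kinetic fluorescence was read for 3 min.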

Test [20] has the same target. Nature of the test: 5-hydroxytryptamine receptor 2A (HTR2A) small molecule agonists, cell-based qHTS assay (AID 1963587). Also: nearly all actives have a fitted effect of over 30% in size. An outline of the steps:
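HTR2A-CHO cells, plated 18 h at 37 C/5% CO2, dye-loaded 1 h at 37 C; compounds in DMSO added by pin tool (agonist mode). Intracellular calcium flux read as kinetic fluorescence on FDSS over 2 min at 1 s intervals.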

Several values for one entry are separate records, joined by “and”; a condition that tells them apart may be missing. Equal values may be shown once. Results filed as inconclusive are left out. Activity calls are given as the source filed them. Unless noted, calls follow the shape of the full dose curve.

Chain of Muscarinic acetylcholine receptor M1 (Homo sapiens) (P11229 whole entry, looked up): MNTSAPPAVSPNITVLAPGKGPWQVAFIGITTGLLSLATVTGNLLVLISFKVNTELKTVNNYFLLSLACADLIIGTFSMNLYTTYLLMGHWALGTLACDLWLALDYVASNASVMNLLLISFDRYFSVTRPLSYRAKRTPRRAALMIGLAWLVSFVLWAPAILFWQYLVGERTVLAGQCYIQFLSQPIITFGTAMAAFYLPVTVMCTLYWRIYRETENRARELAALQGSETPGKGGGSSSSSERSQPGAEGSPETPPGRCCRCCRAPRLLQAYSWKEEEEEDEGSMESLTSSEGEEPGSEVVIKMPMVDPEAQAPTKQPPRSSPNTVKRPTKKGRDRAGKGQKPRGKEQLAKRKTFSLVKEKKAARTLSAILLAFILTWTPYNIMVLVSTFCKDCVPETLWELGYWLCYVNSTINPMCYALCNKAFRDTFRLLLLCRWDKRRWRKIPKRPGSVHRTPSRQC
Chain of KiSS-1 receptor (Homo sapiens) (Q969F8 whole entry, looked up): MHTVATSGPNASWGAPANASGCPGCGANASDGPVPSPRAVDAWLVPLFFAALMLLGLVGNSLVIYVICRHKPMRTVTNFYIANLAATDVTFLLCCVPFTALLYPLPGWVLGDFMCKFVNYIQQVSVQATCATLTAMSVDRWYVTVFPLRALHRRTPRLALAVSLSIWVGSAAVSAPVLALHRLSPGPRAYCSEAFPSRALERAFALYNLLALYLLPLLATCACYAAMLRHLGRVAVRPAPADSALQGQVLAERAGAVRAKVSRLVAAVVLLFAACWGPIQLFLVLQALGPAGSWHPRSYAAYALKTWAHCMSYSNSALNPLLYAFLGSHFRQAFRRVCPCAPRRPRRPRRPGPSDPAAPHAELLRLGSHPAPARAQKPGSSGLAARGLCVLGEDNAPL
Chain of Gonadotropin-releasing hormone receptor (Homo sapiens) (P30968 whole entry, looked up): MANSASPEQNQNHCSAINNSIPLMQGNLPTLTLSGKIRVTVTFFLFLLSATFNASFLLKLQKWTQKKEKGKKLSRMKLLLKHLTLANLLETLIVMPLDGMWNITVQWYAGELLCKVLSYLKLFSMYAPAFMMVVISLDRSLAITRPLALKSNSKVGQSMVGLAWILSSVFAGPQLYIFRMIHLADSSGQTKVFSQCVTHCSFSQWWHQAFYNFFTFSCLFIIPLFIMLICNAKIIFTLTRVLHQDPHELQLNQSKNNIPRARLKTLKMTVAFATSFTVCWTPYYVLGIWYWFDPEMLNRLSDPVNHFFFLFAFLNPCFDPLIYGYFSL
Chain of Beta-2 adrenergic receptor (Homo sapiens) (P07550 whole entry, looked up): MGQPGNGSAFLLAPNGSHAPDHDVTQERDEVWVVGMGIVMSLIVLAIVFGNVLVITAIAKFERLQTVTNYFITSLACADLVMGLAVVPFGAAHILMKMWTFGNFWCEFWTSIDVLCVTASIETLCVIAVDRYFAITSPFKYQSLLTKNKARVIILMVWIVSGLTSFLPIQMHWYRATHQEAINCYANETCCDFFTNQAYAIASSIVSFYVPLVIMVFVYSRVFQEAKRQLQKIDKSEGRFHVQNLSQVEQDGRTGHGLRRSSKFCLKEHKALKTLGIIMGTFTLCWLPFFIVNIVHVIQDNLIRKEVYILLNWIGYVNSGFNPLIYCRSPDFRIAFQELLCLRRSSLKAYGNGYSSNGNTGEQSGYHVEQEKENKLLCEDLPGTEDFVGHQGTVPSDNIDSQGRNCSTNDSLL
Chain of D(2) dopamine receptor (Homo sapiens) (P14416 whole entry, looked up): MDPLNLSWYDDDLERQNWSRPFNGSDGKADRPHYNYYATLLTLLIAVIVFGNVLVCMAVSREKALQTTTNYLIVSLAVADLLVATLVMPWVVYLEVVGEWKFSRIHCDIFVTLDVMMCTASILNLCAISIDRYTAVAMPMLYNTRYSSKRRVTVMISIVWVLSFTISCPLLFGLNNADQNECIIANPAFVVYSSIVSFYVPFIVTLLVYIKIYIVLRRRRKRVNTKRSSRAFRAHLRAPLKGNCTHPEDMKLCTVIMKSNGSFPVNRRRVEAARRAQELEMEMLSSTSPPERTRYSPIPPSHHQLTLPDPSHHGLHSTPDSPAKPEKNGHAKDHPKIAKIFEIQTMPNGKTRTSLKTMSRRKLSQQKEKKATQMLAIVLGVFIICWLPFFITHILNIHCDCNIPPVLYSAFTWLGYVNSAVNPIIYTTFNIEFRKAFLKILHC
Chain of 5-hydroxytryptamine receptor 2A (Homo sapiens) (P28223 whole entry, looked up): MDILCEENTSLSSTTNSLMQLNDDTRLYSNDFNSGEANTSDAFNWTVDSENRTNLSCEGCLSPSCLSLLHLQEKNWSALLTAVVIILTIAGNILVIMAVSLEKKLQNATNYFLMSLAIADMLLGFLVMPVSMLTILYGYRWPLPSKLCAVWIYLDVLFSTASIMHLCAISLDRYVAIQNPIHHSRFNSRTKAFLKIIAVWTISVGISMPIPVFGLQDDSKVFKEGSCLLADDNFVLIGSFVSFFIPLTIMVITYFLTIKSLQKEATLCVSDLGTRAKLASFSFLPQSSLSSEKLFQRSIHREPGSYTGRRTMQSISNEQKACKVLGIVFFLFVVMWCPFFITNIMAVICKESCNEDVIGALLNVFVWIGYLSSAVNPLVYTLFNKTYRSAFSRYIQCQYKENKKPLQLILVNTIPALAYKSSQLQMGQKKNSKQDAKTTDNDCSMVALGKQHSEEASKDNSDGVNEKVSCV

With `CC(=O)OC(C)(C)C1CC=C(C)CC1` (stereo not given), the Potency result in test [1], in test [2], in test [3], in [4], in test [5] and in [6] was “inactive” throughout. The Potency result in [7], in test [8], in test [9], in test [10], in [11] and in test [12] was “inactive” throughout. The Potency entry in [13], in test [14], in [15], in test [16], in [17] and in test [18] was “inactive” throughout.

For the molecule `CCCCC(CC)CO` (stereo not given), the Potency entry in test [1], in [3], in test [4], in [6], in test [7] and in [8] was “inactive” throughout. For the same molecule, the Potency result in [9], in [10], in [19], in test [20], in [11] and in test [12] was “inactive” throughout. Also, the Potency entry in test [14], in test [15], in test [16] and in test [18] was “inactive” in each case.

In the case of `CC(C)NCC(O)c1ccc(O)c(O)c1` (stereo not given), the Potency entry in test [1], in [3], in test [4], in test [7], in [8] and in [14] was “inactive” in each case. In addition, the Potency result in test [17] is “inactive”. Moreover, in test [18], the Potency is 303 nM (active) and 969 nM (active) and 596 nM (active).

Regarding `Cc1ncc(CO)c(CO)c1O`, the Potency entry in test [1], in test [3], in test [4], in test [5], in test [6] and in [8] was “inactive” throughout. Also, the Potency entry in test [9], in [10], in test [19], in [20], in test [11] and in test [12] was “inactive” in each case. Besides, the Potency entry in test [13], in test [14], in test [15], in [16], in test [17] and in test [18] was “inactive” each time.

On to `CCCc1c(OCCCCc2nn[nH]n2)ccc(C(C)=O)c1O`, for which the Potency entry in test [1], in test [3], in test [4], in [5], in [6] and in test [7] was “inactive” each time. Further, the Potency entry in [8], in test [9], in test [19], in [20], in test [11] and in [12] was “inactive” throughout. Besides, the Potency result in [15], in test [17] and in test [18] was “inactive” in each case.

Consider `CC(=O)Nc1ccc2c(c1)Cc1cc(NC(C)=O)ccc1-2`, for which the Potency result in test [1], in [2], in test [3], in test [4], in [5] and in test [6] was “inactive” each time. For the same molecule, the Potency entry in test [7], in test [8], in [9], in test [10], in [19] and in test [20] was “inactive” throughout. Also, the Potency result in test [11], in test [12], in [14], in test [16], in test [17] and in test [18] was “inactive” throughout.

For the molecule `CNNCc1ccc(C(=O)NC(C)C)cc1`, the Potency result in test [1], in test [2], in test [3], in test [4], in test [5] and in test [6] was “inactive” in each case. For the same molecule, the Potency result in test [7], in test [8], in test [9], in test [10], in [13] and in test [14] was “inactive” throughout. For the same molecule, the Potency entry in [15], in [16], in test [17] and in test [18] was “inactive” each time.

As to `Cc1ccc(C(=O)O)o1`, the Potency entry in test [1], in test [3], in test [4], in test [7], in test [8] and in [9] was “inactive” each time. In addition, the Potency entry in [19], in [11], in test [12], in test [13], in test [14] and in test [15] was “inactive” in each case. Further, the Potency result in [16], in test [17] and in test [18] was “inactive” throughout.

For the molecule `CC(C)=CCl`, the Potency result in test [1], in [3], in test [4], in test [5], in [6] and in test [7] was “inactive” throughout. The Potency entry in [8], in [10], in test [19], in [20], in [11] and in test [12] was “inactive” throughout. The Potency entry in test [14], in test [15], in test [17] and in test [18] was “inactive” in each case.
